# This is a sample that favours compounds with a hit; in the whole collection about 13% have one here.
# Pf growth 48h: inhibits P. falciparum growth in the first generation, 48 h; P. falciparum luciferase growth in erythrocytes, 48 h; Potency, µM (titrated, usually from 28.7 µM), for the others: top-dose activity change, negative = inhibition, usual class: inhibitors; 310,000 tested, 5.9% active; AID 504832; further: potency means the concentration at half of the fitted maximal effect
#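 In quantitative HTS format, infected erythrocytes bearing luciferase-reporter parasites were treated for a single generation at 37 C. Luminescence after adding detection reagent served as the growth measure.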
# HCV inh: blocks hepatitis C virus; Huh7.5.1 HCVcc-Cre infection, luciferase reporter, 44 h; Potency, µM (doses to about 41.8 µM), for the others: at the top dose activity change, negative = inhibition, hits mostly inhibitors; 340,000 tested, 3.4% active; AID 651820; further: potency means the concentration at half of the fitted maximal effect
#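 Infectious HCV cell culture screen: compound-treated cells (1,000/well, pre-plated 4 h) are infected with HCVcc-Cre at roughly 0.5 moi and grown 44 h. Infection is quantified by luciferase signal after 15 min substrate incubation at room temperature.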
# Pf growth 96h: inhibits malaria parasite growth, 96 h; P. falciparum luciferase reporter growth, 96 h; Potency, µM (titrated, usually from 28.7 µM), for the others: at the highest dose activity change, negative = inhibition, most hits filed as inhibitors; 320,000 tested, 6.9% active; AID 504834; further: potency means the concentration at half of the fitted maximal effect
#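 Erythrocytes infected with luciferase-expressing P. falciparum were dispensed at 2% hematocrit and 0.05% parasitemia (final), then incubated with compounds 96 hours at 37 C in 5% CO2. Luminescence after detection reagent addition reported growth.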
# HCMV antiviral: blocks human cytomegalovirus replication | AID 1259415 | 410,000 tested, 4.5% active | HFF cells, HCMV-luciferase reporter, 72 h; stronger effect = lower value | activity change, negative = inhibition, % at 57.5 µM; in the data active means activity change below about -60%; inconclusive means no clear call, values can overlap the other calls; inactive means above about -39%
#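 Luciferase read-out from HCMV-luciferase-infected HFFs (MOI 1 PFU/cell) 72 h post infection at 37C; compounds added after 16 h cell attachment; activity normalized between buffer-only basal and Salinomycin (10uM) inhibitor controls.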
# * hit, by the source's call; ? = inconclusive; . = not tested or not shown; [ ] = dose if it differs, or a comment. Unless noted, the call rests on the fitted dose curve; in most records, active means well fitted inhibition curve with a large enough effect; inconclusive means small, poorly fitted or top-dose-only effect, or another doubt; inactive means no such curve, though single readings can be large or run the other way. On the % scale 0 is the no-effect control and ±100 the full control effect.
SMILES,Pf growth 48h,HCV inh,Pf growth 96h,HCMV antiviral
O=C(Cn1cc(C(=O)c2ccncc2)c(=O)c2cc(F)ccc21)Nc1ccc(Cl)cc1,.,.,.,-17
CCCCOc1ccccc1Cn1c(=O)oc2ccccc21,0%,-4%,16%,-26
CC(=O)Nc1cccc(Nc2nc(-c3ccccc3)nc3ccccc23)c1,46%,6.3µM*,?,42
CCOc1cccc2cc(-c3nc4ccc(C(=O)O)cc4[nH]3)c(=O)oc12,128%,.,317%,47
COc1ccc(-c2nc3c4ccccc4n(CC(=O)N4CCN(c5ccccc5F)CC4)c(=O)n3n2)cc1,.,.,.,9
Cc1ccc(CNC(=O)c2cn(C)c3ccc(S(=O)(=O)N(C)C4CCCCC4)cc3c2=O)cc1,.,.,.,23
O=[N+]([O-])c1ccc(N2CCN(C(=S)Nc3ccc(F)cc3)CC2)cc1,?,-44%,31%,-21
Cn1c(=O)c2c(nc(N3CCC(C(N)=O)CC3)n2CCSc2nc3ccccc3s2)n(C)c1=O,2.9µM*,-3%,3%,-28
CCN(C(=O)c1cc2c(Cl)nc3ccc(C)cc3c2s1)c1cc(OC)ccc1OC,.,.,.,-36
CCC(=O)N1c2ccccc2CC1C(=O)NCc1ccc(OC(C)C)cc1 (configuration not stated),.,.,.,-7
Cc1cc(N2CCOCC2)nc2ccc(NC(=O)CCC(=O)N3CCN(c4ccc(F)cc4)CC3)cc12,?,?,?,58
O=C(CCC1N=C2c3ccccc3N=C(SCc3ccc(F)cc3)N2C1=O)NCc1ccc(F)cc1 (configuration not stated),.,.,.,28
O=C(N/C(=C\c1cccs1)C(=O)N1CCCCCC1)c1ccccc1,?,25%,9.3µM*,17
COC(=O)[C@H]1C[C@@H]1[C@H](NC(=O)[C@H]1C[C@@H]1[C@H](NC(=O)OCc1ccccc1)c1ccccc1)c1ccccc1,?,-11%[8.37 µM],15µM*,-23
Cc1ccc2c(C)c(C(=O)Nc3ccc(S(=O)(=O)Nc4onc(C)c4C)cc3)oc2c1,12%,0.5µM*,9.3µM*,-30
CN(Cc1cn(Cc2ccccc2)nc1-c1ccc2c(c1)OCO2)Cc1nccn1C,?,-11%,15µM*,-6
COc1ccc(C2/C=C\CN(S(=O)(=O)c3cccc4cccnc34)CC(=O)N2Cc2ccc(F)cc2)cc1 (configuration not stated),?,?,12µM*,6
CC12CN3CC(c4ccccc4)(CN(C1)C3c1ccc(O)cc1)C2=O (configuration not stated),.,.,.,-9
CC(C)NC(=O)c1cc2n(n1)C(C(F)(F)F)CC(c1ccco1)N2 (configuration not stated),?,-1%,22%,10
O=C(CN1CCCCCC1)Nc1cccc2c1OCO2,5%,10%,1µM*,-19
O=C(c1ccc(OC2CCN(Cc3ccc(C(F)(F)F)cc3)CC2)cc1)N1CCCCC1,?,0%,?,-11
NC(=O)c1nsc(C(=O)N(Cc2cccnc2)C(C(=O)NC2CCCC2)c2ccc(F)cc2)c1N (configuration not stated),?,10%,12%,30
COc1ccc(NC(=O)Cn2c(=O)oc3cc(S(=O)(=O)NC(C)C)ccc32)cc1OC,.,.,.,0
CCN(CC)S(=O)(=O)c1ccc(N2CCOCC2)c(NC(=O)CC23CC4CC(CC(Br)(C4)C2)C3)c1,-20%,-17%,10µM*,23
C/C(=N\Nc1nc2ccccc2[nH]1)c1ccc([N+](=O)[O-])cc1,0.19µM*,10µM*,0.066µM*,-18
SMILES,Pf growth 48h,HCV inh,Pf growth 96h,HCMV antiviral
Cc1ccc(S(=O)(=O)N(CC(=O)Nc2ccccc2-c2ccccc2)c2ccc(C)cc2C)cc1,?,?,-18%,?
COc1ccc(OC)c(-c2cc(C(=O)Nc3ccccc3C(N)=O)c3ccccc3n2)c1,.,10µM*,.,10
CCOc1cc(CNC(=O)C(NS(=O)(=O)c2cccs2)C(C)C)cc(OCC)c1OCC (configuration not stated),.,.,.,3
Cc1ccc(C)c(N2CCN(C(=O)CCn3c(=O)c4cccn4c4cccnc43)CC2)c1,.,.,.,-11
Oc1cc(-c2ccncc2)cc2cccnc12,?,.,5.2µM*,-97*
CC(C)[C@H](NC(=O)c1cccc(S(=O)(=O)N2CCOCC2)c1)C(=O)Nc1nc2ccccc2s1,15µM*,?,10µM*,15
Cn1cc(CNC(=O)c2cc(COc3ccc4c(c3)CCCC4)on2)cn1,-2%,-22%,?,-4
CCOCCCNC(=O)Nc1cc(C(=O)NCc2ccc(C(C)C)cc2)ccc1N1CCCC1,.,.,.,-6
Cc1cc2nnc(SCC(=O)Nc3cc(S(=O)(=O)N4CCOCC4)ccc3Cl)n2c2ccccc12,5.2µM*,?,7.4µM*,?

# Source: PubChem BioAssay
